Sampled rows, rich in hits. Any-hit rate of the full collection: about 6.3%.
HepG2 viability = kills HepG2 cells in TGF-b inhibitor counter-screen; actives 0.76% (n = 410,000); HepG2 CAGA-GFP viability, ATP luminescence, 18 h; Potency, µM (doses to about 46.1 µM), for the others: at the top dose activity change, negative = cytotoxicity, usual class: cytotoxic
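CellTiter-Glo luminescence gave cytotoxicity after 18 hours at 37 degrees C. The cells were HepG2 CAGA-GFP in 1% FBS DMEM, stimulated with 500 pg/mL TGF-beta after compound addition. %Activity was normalised to no-cell wells (complete cell-killing) and DMSO (no toxicity), and curves were fitted and classified.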
TGFb inhibitor = inhibitors of TGF-b signaling. HepG2 CAGA-GFP TGF-b/SMAD3 reporter, GFP fluorescence, 18 h; TGF-beta stimulated, 500 pg/mL final. actives 1.2% (n = 410,000). Potency, µM (top dose mostly 46.1 µM), without a hit: top-dose activity, negative = inhibition, hits mostly inhibitors; also: % is scaled to controls: 0 for no effect and ±100 for the full control effect; nearly all actives have a fitted effect of over 65% in size
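Cell-based qHTS in HEPG2 carrying a CAGA-GFP Smad reporter; compounds added before 500 pg/mL final TGF-beta, 18 h incubation at 37 degrees C, GFP fluorescence quantified per cell by imaging cytometry.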
VP16 counter = inhibits Gal4-VP16 luciferase reporter, ROR gamma counter-screen. Drosophila S2 Gal4-VP16 UAS-luciferase, luminescence, 20 h. Potency, µM (highest dose often 53.6 µM), without a hit: at the top dose activity, negative = inhibition, usual class: inhibitors. actives 3.5% (n = 310,000);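 also: Gal4-VP16 expression switched on by copper sulfate through the metallothionein promoter; % is scaled to controls: 0 for no effect and ±100 for the full control effect; nearly all actives have a fitted effect of over 50% in size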
ATXN2 expr inh = inhibitors of ATXN2 expression. HEK-293 ATXN2-luciferase reporter, luminescence, 24 h. Potency, µM (doses to about 57 µM), inactives show top-dose activity change, negative = inhibition, actives largely listed as inhibitors. actives 0.72% (n = 360,000). AID 1745845; also: % is scaled to controls: 0 for no effect and ±100 for the full control effect; nearly all actives have a fitted effect of over 55% in size
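qHTS (up to 57 uM final) was run with 24 h compound exposure of reporter cells at 37 °C. Each well was multiplexed: SteadyGlo luminescence measured ATXN2-luciferase expression after a fluorogenic Gly-Phe-AFC viability readout (25 uM final).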
ATXN viability = viability counter-screen for ATXN expression inhibitors; S2 cells (HEK-293 line with an ATXN2-luciferase reporter) viability, CellTiter-Fluor protease fluorescence, 24 h; Potency, µM (titrated, usually from 56.7 µM), actives largely listed as cytotoxic; actives 0.49% (n = 400,000); AID 651635; also: nearly all actives have a fitted effect of over 40% in size
RORgamma inh = blocks mouse ROR gamma transcriptional activity; P51450; Potency, µM (highest dose often 53.6 µM), for inactives: top-dose activity change, negative = inhibition, usual class: inhibitors; actives 5.4% (n = 310,000); Drosophila S2 Gal4-RORgamma UAS-luciferase reporter, 20 h; also: % is scaled to controls: 0 for no effect and ±100 for the full control effect; nearly all actives have a fitted effect of over 60% in size
Target sequence (P51450 whole entry, looked up, the tested form may be a part): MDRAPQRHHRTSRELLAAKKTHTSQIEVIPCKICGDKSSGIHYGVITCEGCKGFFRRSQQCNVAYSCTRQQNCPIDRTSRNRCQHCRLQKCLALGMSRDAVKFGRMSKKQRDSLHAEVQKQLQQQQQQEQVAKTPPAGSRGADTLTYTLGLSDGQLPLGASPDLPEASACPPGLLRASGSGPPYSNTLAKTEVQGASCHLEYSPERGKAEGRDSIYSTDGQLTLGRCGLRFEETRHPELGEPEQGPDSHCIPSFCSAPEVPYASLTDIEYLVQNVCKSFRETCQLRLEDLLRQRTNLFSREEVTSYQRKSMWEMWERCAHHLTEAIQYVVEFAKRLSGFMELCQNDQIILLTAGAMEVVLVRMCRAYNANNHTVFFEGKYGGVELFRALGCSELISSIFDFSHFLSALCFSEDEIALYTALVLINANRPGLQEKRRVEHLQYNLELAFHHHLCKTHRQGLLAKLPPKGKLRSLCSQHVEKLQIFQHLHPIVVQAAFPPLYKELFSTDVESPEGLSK
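In this cell-based reporter format, copper sulfate (700 uM final) drives Gal4–ROR gamma fusion expression from a metallothionein promoter in Drosophila Schneider cells; compounds preincubated 1 hr, reporter read after 20 hr at ambient temperature.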
* hit, by the source's call; i = inactive; ? = inconclusive; / = no result given; [ ] = another dose, or the depositor's remark. Calls follow the shape of the dose curve; as a rule, active = well fitted curve in the direction sought with a large enough effect; inconclusive = small, poorly fitted or top-dose-only effect, or another doubt; inactive = no such curve, though single readings can be large; an effect the other way counts as inactive or inconclusive. Potency is read from the fitted curve at half-maximal effect.

SMILES | HepG2 viability | TGFb inhibitor | VP16 counter | ATXN2 expr inh | ATXN viability | RORgamma inh
C[C@H](O)[C@@H]1CN2CCc3c([nH]c4ccccc34)[C@@H]2C[C@@H]1N(C)C(=O)Nc1cc(Cl)cc(Cl)c1 | -19% | ? | / | -6% | i | /
Cc1oc(-c2ccccc2NC(=O)c2ccccc2)nc1CNC(=O)c1cccc(-n2cccn2)c1 | / | / | / | / | i | /
Cc1ccc(S(=O)(=O)CNC(=S)c2cccc(Cl)c2)cc1 | -4% | ? | ? | ? | i | 22µM*
CC(C(=O)NCc1ccccc1)N1Cc2ccccc2C1=O (configuration not stated) | 9% | 3% | / | / | / | /
COCCNC(=S)N/N=C(\C)c1ccc(OC(F)F)cc1 | -39% | ? | 7.9µM* | 0% | i | 2.2µM*
Cc1cc(-c2cccs2)c(C#N)c(=S)[nH]1 | 31% | -1% | ? | -20% | i | 10µM*
COc1ccc(-n2nc3c(N4CCC(C(=O)NCc5cccc(C)c5)CC4)nnc(C)c3c2C)cc1 | -4% | ? | 20µM* | / | ? | ?
Cc1ccccc1-n1c(-c2ccc3ccccc3n2)n[nH]c1=S | -25% | -12% | 5µM* | -2% | i | 0.32µM*
O=C(NC(=S)Nc1ncc(Br)cc1Br)c1ccccc1 | -25% | -25% | 18µM* | 23% | i | 8.9µM*
Cc1ccc(-n2[nH]c(C)c(/C=N/NC(=O)c3ccc([N+](=O)[O-])cc3)c2=O)c(C)c1 | / | / | 5µM* | / | / | 1.8µM*
CC(c1n[nH]c(=S)n1-c1ccc(Cl)cc1)N(C)C (configuration not stated) | 5% | -9% | -10% | -2% | i | 13µM*
Cc1cc(C(=O)Nc2c(F)cc(F)cc2Br)c(C)o1 | -15% | 0% | 10µM* | -9% | i | ?
CCN1CCC(N(Cc2ccc3c(c2)OCO3)C(=O)Nc2ccc(Br)c(C)c2)CC1 | -95% | ? | / | 25µM* | ? | /
Cc1nnc(SCc2cnc(-c3ccc(C(C)C)cc3)s2)n1C | -5% | 15% | 11µM* | / | / | 10µM*
COc1ccc(S(=O)(=O)NCCS(=O)(=O)N2CCN(c3ccccc3)CC2)cc1OC | -27% | 0% | / | / | / | /
Nc1ccccc1C(=O)NNC1=C(C(=O)C(F)(F)F)CCC1 | -34% | 13% | ? | -38% | ? | 7.1µM*
NC(=S)NNC(=S)Nc1ccccc1 | 3% | 3% | -1% | -14%[11.3 µM] | i | ?
CCCc1cnc(NCCNCC(O)COc2ccc(Cl)c(Cl)c2)nc1 (configuration not stated) | 20µM* | ? | 2% | ? | ? | 0%
CCCCNS(=O)(=O)c1ccc(NC(=O)C2c3ccccc3Oc3ccccc32)cc1 | 10µM* | ? | ? | -31% | i | ?
O=Cc1ccc(CS)cc1 | -18% | -10% | / | / | / | /
N#C/C(=C(/O)CN1CCN(c2ccccc2F)CC1)c1nc(-c2ccc(Cl)cc2)cs1 | -44% | 7.9µM* | -26% | ? | i | ?
O=C(NCCc1ccccc1)c1ccc(CSc2nc3ccncc3n2Cc2cccc(F)c2)cc1 | -6% | ? | / | / | / | /
Cc1ccc(CC(=O)N2CCN(c3ccc([N+](=O)[O-])cc3)CC2)cc1 | -17% | -9% | 35µM* | -29% | i | ?
COc1ccccc1-n1cnc2cc(NCc3ccccc3O)ccc21 | 0% | ? | 0% | 7% | i | 1%
C=C/C(C)=C/CC1C(=C)CCC2C(C)(C(=O)O)CCCC12C (configuration not stated) | -16% | -14% | -3% | 4% | i | 14%
SMILES | HepG2 viability | TGFb inhibitor | VP16 counter | ATXN2 expr inh | ATXN viability | RORgamma inh
NC(c1csc(NC(=O)Nc2ccccc2)n1)C1CCCCC1 (configuration not stated) | -82% | ? | / | -6% | i | /
Cc1ccc(-c2nc3cc(C)c(Br)c(C)n3c2Cc2ccccc2)cc1 | -20% | -1% | / | 91% | i | /
CC(=O)N1CCCC(N2CCN(c3cccc(C(F)(F)F)c3)CC2)C1 (configuration not stated) | -40% | -3% | 6% | 28% | i | 2%
COc1ccc(/C=N/NC(=S)N[C@H]2CC3CCC2C3)cc1 (some centres not stated) | -43% | 0% | 3.2µM* | 7% | i | 0.63µM*
CCOC(=O)c1sc(NC(=O)c2cccs2)cc1C | -39% | -9% | 1% | 11% | i | ?
COc1ccc(/C=C/C(=O)Nc2cc(C)nn2-c2nc3ccccc3[nH]2)cc1 | -24% | 0% | 2.5µM* | 4% | i | 1.8µM*
COc1cccc2c1OCC(C(=O)O)C2 (configuration not stated) | -7% | -13% | 7% | -25%[11.3 µM] | i | 1%
COc1cc(C(=O)N/N=C/c2ccc(OC(=O)c3cccc(C)c3)cc2)ccc1O | -1% | 0% | -14% | -5% | i | 27%
Cc1nc([N+](=O)[O-])cn1CC(O)c1ccc2c(c1)OCO2 (configuration not stated) | -15% | -10% | / | / | / | /
Nc1nc2ccccc2n1S(=O)(=O)c1ccc([N+](=O)[O-])cc1 | -85% | 13µM* | / | -2% | i | /
CCOC(=O)C1(C)CCN1C(=O)c1cc(C)oc1C (configuration not stated) | 32% | 0% | / | -3% | i | /
CCOC(=O)c1ccc(N2C(=O)c3[nH]nc(-c4ccc(OC)cc4)c3C2c2cccc(O)c2)cc1 (configuration not stated) | 10µM* | 16µM* | / | ? | / | /
CN(C)CCCN(C(=O)c1cc(Cl)sc1Cl)c1nc2cc3c(cc2s1)OCO3 | -38% | ? | -17% | -19% | i | -16%
Cc1cccc(NC(=O)CCC(=O)N/N=C/c2cc([N+](=O)[O-])ccc2O)c1 | -6% | -19% | -7% | ? | i | 8.9µM*
COc1ccc(/C=C/C(=O)Nc2cc(C)nn2-c2nc3ccccc3n2Cc2cccc([N+](=O)[O-])c2)cc1 | -7% | 0% | -2% | 1% | i | 2%
CCC(C(=O)NC1CCCC1)n1c(SCc2cccc(C)c2)nc2ccncc21 (configuration not stated) | -8% | -3% | -4% | -14% | ? | 10µM*
COc1ccc(NC(=O)c2ccc(S(=O)(=O)N(C)c3ccccc3)cc2)cn1 | -23% | -4% | ? | -21% | i | ?
